Compound activity (PubChem)
HSF-1 act – increases HSF-1 driven luciferase reporter signal. AID 504408. activation, % at 9 µM. 300,000 tested, 1.7% active. NIH3T3-HGL HSF-1 luciferase reporter, MG132, 8 h; 100% = twice DMSO control signal;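 active = mean replicate activation of at least 50% with a set share of replicates each reaching 50%; inconclusive = only one of those two conditions met; inactive = mean below 50% and too few replicates reaching it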;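 also: 0% = median of the neutral control wells and 100% = twice that signal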
HSP90 refold inh – blocks HSP90-mediated luciferase refolding in reticulocyte lysate | Rabbit reticulocyte lysate, luciferase refolding luminescence, 3 h | inhibition, % at 5.6 µM | 290,000 tested, 0.91% active | AID 1789;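 active = inhibition above the screen-wide mean plus 3 SD, computed separately per campaign, cut at about 16% in these data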;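 also: 0% = DMSO wells and 100% = 60 µM geldanamycin wells; inhibitors lower the luminescence because luciferase stays unfolded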
LMP1 NFkB inh – reduces LMP1-driven NF-kappaB luciferase signal | LMP1-induced NF-kappaB luciferase reporter cells, luminescence | inhibition, % at 12.5 µM | 350,000 tested, 0.69% active; in the data active = inhibition above about 41%; inconclusive = no clear call, values can overlap the other calls;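 also: 0% = neutral control wells and 100% = reference inhibitor control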
TROY signal inh – blocks TROY-dependent signaling in reporter cells. Q293 LMP1-TROYcd NF-kB luciferase reporter, 4 h. inhibition, % at 10 µM. 360,000 tested, 0.98% active;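 active = compounds whose plate-normalised and pattern-corrected inhibition of the luciferase reporter signal at the single screening dose is 50% or more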
HSF1 inhib – HSF1 inhibition; NIH3T3-HGL HSE-luciferase, MG132-induced, luminescence 8 h; stronger effect = lower value; activity change, negative = inhibition, % at 7.5 µM (by protocol); 300,000 tested, 0.77% active;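 active = more than half of replicate wells show activity change below -50%, luminescence cut by over half; inconclusive = some wells, but at most half, below -50%; inactive = no replicate well below -50%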;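 also: luciferase reports HSF-1 transcriptional activity via heat shock element; 0% = median of DMSO wells and -100% = zero luminescence signal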
TWEAK-Fn14 inh – inhibitors of TWEAK-Fn14 interaction signaling; TWEAK-stimulated Fn14 reporter cells, luciferase luminescence, 8 h; inhibition, % at 10 µM; 360,000 tested, 2% active; AID 1159606; in the data active = inhibition above about 50%
Starred values were filed as active, the others as inactive; ? = inconclusive; . = no result given. The list is not random: actives were taken first. Their share in the collection is about 4.7%.

SMILES | HSF-1 act | HSP90 refold inh | LMP1 NFkB inh | TROY signal inh | HSF1 inhib | TWEAK-Fn14 inh
N#C/C(=C/c1ccc(N2CCCCCC2)o1)c1cccc(F)c1 | 81* | 2 | -25 | 14 | 48 | 24
OC[C@@H]1CN(Cc2ccccc2)C[C@H](n2cnc3c(NCc4ccc(F)cc4)ncnc32)O1 | . | . | . | -43 | . | -37
Cc1c(/C=N/NC(=O)c2cccnc2)c2ccccc2n1Cc1ccccc1 | -13 | 1 | 3 | 12 | -4 | 56*
Oc1ccc(-c2nc3ccccc3s2)c(O)c1 | 61* | 3 | -25 | -95 | 31 | -39
COc1cc(NC(=S)N2CCN(CCO)CC2)cc(OC)c1 | 3 | 3 | 69* | 7 | -4 | -1
S=C(NCCN(C1CCCCC1)C1CCCC1)Nc1cccc(Cl)c1 | 27 | 0 | -31 | 20 | 1 | -13
CC1CN(C(=O)COC(=O)c2ccc(O)cc2)CC(C)O1 (stereo not given) | 4 | -2 | 3 | 7 | -6 | 9
N#CCSc1nc2ccccc2c2nc3ccccc3n12 | 68* | 0 | 33 | -57 | 36 | 57*
Cc1ccc(NC(=S)NC(=O)c2ccc(F)cc2)cc1S(=O)(=O)Nc1cccc(Cl)c1 | -36 | 5 | 14 | 50* | -22 | 68*
O=C(COc1ccc(CNC[C@H]2O[C@@H](n3ccc(=O)[nH]c3=O)[C@H](O)[C@@H]2O)cc1)Nc1nccs1 | . | . | . | -4 | . | 8
Cc1ccc(OCCNC(=O)c2cccc(S(=O)(=O)NCc3ccccc3)c2)cc1 | . | . | -13 | 67* | . | 12
COc1ccc(S(=O)(=O)N(C)C[C@H]2Oc3ccc(NC(=O)Nc4ccc(C(F)(F)F)cc4)cc3C(=O)N([C@H](C)CO)C[C@@H]2C)cc1 | . | . | -5 | 30 | . | 58*
CCOC(=O)c1cc(CC)sc1/N=C/C1=C(O)CCCC1=O | -67 | -12 | 7 | 13 | -54* | -8
O=C(Nc1cccc(Cl)c1)Nc1nnc(-c2ccncc2)s1 | -26 | 4 | 11 | 50* | -20 | 76*
CCCCC(=O)Nc1ccc(C(=O)Nc2ccc(S(=O)(=O)Nc3nccc(C)n3)cc2)cc1 | -72 | -3 | 2 | -4 | -64* | -17
CNC(=O)OCc1snc(-c2ccccc2)c1COC(=O)NC | . | . | . | -4 | . | -17
Cc1ccc(S/C=C\C(=O)c2ccccc2)cc1 | 118* | 7 | -41 | 53* | 85 | 88*
COc1cccc(-c2nc3ccccc3s2)c1 | 21 | 3 | -33 | -25 | 20 | 28
CC(=O)Nc1ccc(/C=N/Nc2nc3ccccc3s2)cc1 | 68* | -3 | -18 | 14 | 47 | 26
Cc1ccc(NC(=O)c2ccccc2N(C)S(=O)(=O)c2ccccc2)c(C)c1 | 65* | -4 | -2 | 10 | 30 | 4
CC(C)(C)c1ccc(C(=O)N2CCOC23CCCCC3)cc1 | . | . | . | -5 | . | -2
OC[C@@H]1CN(Cc2cccs2)C[C@H](n2cnc3c(NCc4ccc(F)cc4)ncnc32)O1 | . | . | . | 7 | . | 10
CC(C)n1cc(CN2CCCC(CO)(Cc3cccc(Cl)c3)C2)cn1 (stereo not given) | -26 | 0 | -2 | 51* | -4 | 12
Oc1ccccc1-c1nc(NCc2ccco2)c2ccccc2n1 | 16 | 3 | -4 | -70 | 11 | 3
CC(C)[C@H](NC(=O)c1ccco1)C(=O)Nc1ccc(N2CCCCCC2)cc1 | . | . | -6 | -6 | . | 5
SMILES | HSF-1 act | HSP90 refold inh | LMP1 NFkB inh | TROY signal inh | HSF1 inhib | TWEAK-Fn14 inh
CC(=O)n1cc(N(C(=O)CCl)c2ccc(Cl)cc2)c2ccccc21 | -84 | 3 | . | -41 | -84* | 64*
Cc1ccc2nc(-c3cccc(Br)c3)c(Cc3ccccc3)n2c1 | . | . | . | -41 | . | 13
Cc1c(C(=O)NCc2cccc([N+](=O)[O-])c2)sc(=O)n1Cc1ccc(C(C)C)cc1 | . | . | . | 15 | . | 12
COc1cccc(C(O)c2nc(/C=C/c3ccccc3)cs2)c1 (stereo not given) | . | . | . | -25 | . | -17
Nc1c(C(=O)NC2CCCC2)sc2nc(-c3cccs3)ccc12 | 56* | 3 | -18 | -43 | 48 | -1
Cc1ccc(NC(=O)c2snc3ccc(Cl)cc23)cc1C | 56* | -4 | 7 | -69 | 25 | -19
CCOC(=O)N1CCN(CC(O)COc2ccc(-c3ccccc3)cc2)CC1 (stereo not given) | 3 | 6 | 2 | 2 | -4 | -1
CCOc1cccc(/C=C2\NC(=S)N(c3ccccc3)C2=O)c1O | 102* | 0 | -7 | -24 | 82 | -3
CCOc1c2ccc(C(=O)NCc3ccco3)cc2nn1CC | -4 | -5 | -2 | 2 | 7 | -5
O=C(c1ccc(CSc2nc3ccncc3[nH]2)cc1)N1CCN(c2cccc(Cl)c2)CC1 | -13 | -2 | 9 | 54* | -2 | 61*
N=c1sccn1CC(=O)Nc1cccc(Oc2ccccc2)c1 | -40 | 1 | 6 | -12 | -23 | 29
Cn1nccc1C(=O)N/N=C/c1c(O)ccc2ccccc12 | 4 | -5 | 76* | -17 | 1 | -38
COc1ccc(C2C(C#N)=C(C)NC3=C2C(=O)c2ccccc23)cc1 (stereo not given) | 13 | 0 | 4 | -13 | 1 | -11
CC(=O)c1ccc(/C=C/c2nc3ccccc3n2C)o1 | 66* | 2 | . | 3 | 25 | 12
NC(=O)CC(NC(=O)Cc1cccc2ccccc12)c1ccc(NCc2ccc(F)cc2)c([N+](=O)[O-])c1 (stereo not given) | 4 | . | 52* | -15 | 2 | 17
O=C(NC(Cc1c[nH]c2ccccc12)C(=O)N/N=C/c1ccc(Cl)cc1)c1cccs1 (stereo not given) | -6 | 2 | -15 | 29 | 3 | 53*
O=C(NN1C(=O)C2C3C=CC(C4CC34)C2C1=O)c1cccc(Cl)c1 (stereo not given) | 10 | -4 | 71* | -42 | -6 | -1
COc1ccc2c(c1)C(C)CC(C)(C)N2C(=O)NC1CCCCC1 (stereo not given) | 17 | 4 | -10 | -2 | 22 | 17
Cc1cccc(/C=N/NC(=O)c2cccc([N+](=O)[O-])c2)n1 | 8 | 1 | -13 | -34 | -6 | -39
Cc1ccc2sc(NNC(=O)c3cc(=O)c4ccccc4o3)nc2c1C | 6 | 18* | -6 | -5 | 14 | -31
O=C(CCCCl)NC1=NN(c2ccccc2)C(=O)C1 | . | 1 | -1 | -54 | . | 24
Nc1ncnc(Nc2ccc(F)cc2)n1 | -4 | 0 | 12 | -12 | 3 | -1
Cc1ccc(N=C/C(C(=O)C(F)(F)F)=C(\O)c2cccs2)cc1 | -2 | 0 | 0 | -42 | 5 | 83*
FC(F)(F)c1cccc(-c2nc3nc(Cl)c(Cl)nc3[nH]2)c1 | 39 | 4 | 19 | 34 | 6 | 64*
CCn1c(CNC(=O)c2ccccc2F)cc2cc(C)ccc21 | 2 | 0 | -23 | -48 | -5 | -11
O=C(/C=C/Nc1ccc(F)cc1F)c1cccs1 | 77* | -3 | 3 | 10 | 30 | 60*
CC(=O)c1ccc(NS(=O)(=O)Cc2ccccc2)cc1 | 10 | 1 | -1 | 8 | 14 | 6
Cc1ccc(Nc2nc(-c3sc(C)nc3C)cs2)cc1 | 26 | -1 | 29 | -8 | 8 | 19
